Our source for the Potency and outcome values is PubChem BioAssay (Tox21).

Test [1] in a line: qHTS assay to identify small molecule antagonists of the sonic hedgehog signaling (Shh) pathway (AID 1259369; calls by dose curve; note: nearly all actives have a fitted effect of over 45% in size; note: potency is the fitted concentration of half-maximal effect). Put shortly:
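Gli1 transcriptional reporter (firefly Luc) in NIH/3T3 background, conditioned-medium activated. 24hr exposure, luminescence endpoint.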

Test [2] addresses Estrogen receptor beta (Homo sapiens) (UniProt Q92731). Kind of test: qHTS assay to identify small molecule agonists of the estrogen receptor beta (ER-beta) signaling pathway (AID 1259377; active = well fitted activation curve with a large enough effect in the signal ratio in the repeat runs, not every such curve was filed as active; the % refers to the signal ratio). Put shortly: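 Reporter cells (HEK293T, ER-beta-UAS-bla) receive compounds or DMSO after a 6 hr pre-incubation. They then incubate 16 hr at 37C/5% CO2, and fluorescence from LiveBLAzer B/G substrate is measured after 2 hours at room temperature.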
For orientation: Quantitative high-throughput screening tests each substance at several concentrations.

Test [3] can be described thus: qHTS assay to identify small molecule agonists of the androgen receptor (AR) signaling pathway in the presence of an antagonist - cell viability counter screen (AID 1259379). Note: nearly all actives have a fitted effect of over 25% in size. Note: potency is the fitted concentration of half-maximal effect. Put shortly:
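Counter screen for cell viability run in parallel with the AR agonist-mode luciferase assay. MDA-kb2 cells were co-treated with nilutamide (3.0uM final) and compounds, then incubated 16 hr at 37C, and CellTiter-Fluor fluorescence was measured.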

A short description of test [4]: qHTS assay to identify small molecule agonists of the estrogen receptor beta (ER-beta) signaling pathway - cell viability counter screen (AID 1259380). Note: nearly all actives have a fitted effect of over 30% in size. Note: potency is the fitted concentration of half-maximal effect. In short, it runs like this:
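In this qHTS counter screen, HEK293T cells carrying an ER-beta/UAS beta-lactamase reporter, grown in 2% charcoal-stripped FBS, received compound for 16 hr; ATP-based CellTiter-Glo luminescence was then read after 30 min at room temperature.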

A short description of test [5]: qHTS assay to identify small molecule antagonists of the estrogen receptor beta (ER-beta) signaling pathway - cell viability counter screen (AID 1259382). Note: series mostly up to about 92 µM; nearly all actives have a fitted effect of over 55% in size. Put shortly:
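HEK293T ER-beta-UAS-bla, 2% charcoal-stripped FBS; compounds + 1nM E2 16 hr 37C; CellTiter-Glo luminescence, 30 min RT.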

Test [6] concerns the target Estrogen receptor (Homo sapiens) (UniProt P03372). Kind of test: qHTS assay to identify small molecule agonists of the estrogen receptor alpha (ER-alpha) signaling pathway in the presence of an antagonist (AID 1259383; calls by dose curve; note: top concentration of the series differs between compounds; nearly all actives have a fitted effect of over 15% in size). Put shortly: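 ER-alpha agonism measured under antagonist challenge: 10.0nM ICI-182,780 (final) plus compound, 15 concentrations, 22hr, VM7Luc4E2 ERE-luciferase cells. Read by luminescence.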

Test [7] in a line: qHTS assay to identify small molecule agonists or antagonists of the thyroid stimulating hormone receptor (TSHR) signaling pathway - wild type cell line counter screen (AID 1259384; calls by dose curve). In short, it runs like this:
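Wild-type HEK293 cells were plated 18 h at 37 C/5% CO2, pin-dosed with compound plus Ro20-1724 medium, held 30 min at room temperature, then given cAMP-d2 and anti-cAMP-cryptate; fluorescence was read after 1 h. Fifteen concentrations, triplicate.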

Test [8] deals with Thyrotropin receptor (Homo sapiens) (UniProt P16473). Kind of test: qHTS assay to identify small molecule antagonists of the thyroid stimulating hormone receptor (TSHR) signaling pathway (AID 1259385; calls by dose curve; note: nearly all actives have a fitted effect of over 20% in size). In short, it runs like this:
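TSHR-HEK293 cells were plated and held 18 h at 37C/5% CO2, then given compound plus Ro20-1724 and stimulated with TSH at 1.5 ng/mL final. After 30 min at room temperature, cAMP was detected with cAMP-d2/anti-cAMP-cryptate (1 h) by fluorescence.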

Test [9] is described as follows: qHTS assay to identify small molecule agonists of the estrogen receptor alpha (ER-alpha) signaling pathway in the presence of an antagonist - cell viability counter screen (AID 1259386).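 Note: series mostly up to about 92 µM; cells exposed to compounds for 22 h at 37 °C before the viability read; nearly all actives have a fitted effect of over 30% in size.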 Put shortly:
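Steps: 5-day stripped-FBS culture; seed and incubate 24hr; add ICI-182,780 (10.0nM final); pin 15-point compound titration; incubate 22hr at 37C; add CellTiter-Fluor at 21hr; read fluorescence.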

Test [10] addresses Progesterone receptor (Homo sapiens) (UniProt P06401). Kind of test: qHTS assay to identify small molecule agonists of the progesterone receptor (PR) signaling pathway (AID 1346784; calls by dose curve; note: nearly all actives have a fitted effect of over 30% in size). In short, it runs like this: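 Reporter assay, GripTite PR-UAS-bla HEK 293T cells: 16 hr exposure to DMSO-dissolved compounds at 37C, 5% CO2, in steroid-depleted (2% charcoal-stripped FBS) medium; beta-lactamase measured by FRET fluorescence.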

Test [11] is described as follows: qHTS assay to identify small molecule agonists of the TGF-beta/Smad signaling pathway - cell viability counter screen (AID 1346829). Note: top concentration of the series differs between compounds; nearly all actives have a fitted effect of over 45% in size. In short, it runs like this: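 Tox21 qHTS format: SBE-bla HEK 293T cells treated with DMSO-dissolved compounds for 5 hr; CellTiter-Glo luminescence after 30 min at room temperature.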
The target in test [12] is Estrogen receptor beta (Homo sapiens) (UniProt Q92731). Kind of test: qHTS assay to identify small molecule antagonists of the estrogen receptor beta (ER-beta) signaling pathway (AID 1259378; active = well fitted inhibition curve with a large enough effect in the signal ratio in the repeat runs, not every such curve was filed as active; the % refers to the signal ratio; note: potency is the fitted concentration of half-maximal effect). In short, it runs like this:
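ER-beta-UAS-bla HEK293T (GripTite) cells in 2% charcoal-stripped FBS medium were preincubated 6 hr at 37C, dosed with compound, then stimulated with 1 nM E2 (final) for 16 hr; beta-lactamase reporter read by B/G FRET fluorescence after 2 hr substrate loading.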

A short description of test [13]: qHTS assay to identify small molecule antagonists of the TGF-beta/Smad signaling pathway - cell viability counter screen (AID 1346824). Note: nearly all actives have a fitted effect of over 50% in size. In short, it runs like this: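 SBE-bla HEK 293T cells were plated overnight at 37 C, then given compounds in DMSO plus TGF-beta1 (added as 0.25 ng/mL solution) for 5 hr. After the bla read, CellTiter-Glo was added to the same wells and luminescence read after 30 min at room temperature.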

A short description of test [14]: qHTS assay to identify small molecule agonists of the TGF-beta/Smad signaling pathway (AID 1346859; active = well fitted activation curve with a large enough effect in the signal ratio in the repeat runs, not every such curve was filed as active; the % refers to the signal ratio; note: series mostly up to about 77 µM). Put shortly: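 Screening used HEK 293T SBE-bla cells at 4,000/well. Test agents: 5 hr, 37 C. Detection: FRET substrate, 2 hr RT, then excitation 405 nm with emissions at 460 and 530 nm.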
The nature of test [15]: qHTS assay to identify small molecule antagonists of the progesterone receptor (PR) signaling pathway - cell viability counter screen (AID 1346798). Note: series mostly up to about 92 µM; nearly all actives have a fitted effect of over 50% in size. In short, it runs like this:
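In the same plates used for the beta-lactamase readout, cell viability of compound- and R5020-treated PR-UAS-bla HEK293T cells (16 hr, 37C) was assessed by CellTiter-Glo luminescence.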

Test [16] in a line: qHTS assay to identify small molecule agonists of the progesterone receptor (PR) signaling pathway - cell viability counter screen (AID 1346799; calls by dose curve; note: nearly all actives have a fitted effect of over 45% in size). In short, it runs like this: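 Multiplexed viability read: CellTiter-Glo luminescence, 30 min RT, following LiveBLAzer FRET measurement on PR-UAS-bla HEK293T cells exposed to compounds 16 hr.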
For test [17], the target named is Thyrotropin-releasing hormone receptor (Homo sapiens) (UniProt P34981). In words: qHTS assay to identify small molecule antagonists of the thyrotropin-releasing hormone receptor (TRHR) signaling pathway (AID 1346877; active = well fitted inhibition curve with a large enough effect in the repeat runs, not every such curve was filed as active; note: series mostly up to about 51 µM). Put shortly:
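Human TRHR in HEK293 cells; inhibition of the intracellular calcium rise triggered by 1 nM TRH was followed by fluorescence over 3 min. Compounds were run at 15 concentrations, three replicates each.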

The target is the same in test [18]. In words: qHTS assay to identify small molecule agonists of the thyrotropin-releasing hormone receptor (TRHR) signaling pathway (AID 1346891; calls by dose curve; note: series mostly up to about 58 µM). In short, it runs like this: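 Readout was intracellular calcium fluorescence in TRHR-Hek293 cells. Cells were incubated 18 h, dye-loaded 2 h at 37 °C, and treated with compound in agonist mode.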
In test [19] the target is Progesterone receptor (Homo sapiens) (UniProt P06401). In words: qHTS assay to identify small molecule antagonists of the progesterone receptor (PR) signaling pathway (AID 1346795; active = well fitted inhibition curve with a large enough effect in the signal ratio in the repeat runs, not every such curve was filed as active; the % refers to the signal ratio). Put shortly: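 Stimulus R5020 at 1 nM final; cells HEK293T PR-UAS-bla; medium with 2% charcoal-stripped FBS; compound exposure 16 hr at 37C, 5% CO2; detection by FRET beta-lactamase substrate, 2 hr, room temperature.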
Progesterone receptor (Homo sapiens), sequence (P06401 whole entry, looked up): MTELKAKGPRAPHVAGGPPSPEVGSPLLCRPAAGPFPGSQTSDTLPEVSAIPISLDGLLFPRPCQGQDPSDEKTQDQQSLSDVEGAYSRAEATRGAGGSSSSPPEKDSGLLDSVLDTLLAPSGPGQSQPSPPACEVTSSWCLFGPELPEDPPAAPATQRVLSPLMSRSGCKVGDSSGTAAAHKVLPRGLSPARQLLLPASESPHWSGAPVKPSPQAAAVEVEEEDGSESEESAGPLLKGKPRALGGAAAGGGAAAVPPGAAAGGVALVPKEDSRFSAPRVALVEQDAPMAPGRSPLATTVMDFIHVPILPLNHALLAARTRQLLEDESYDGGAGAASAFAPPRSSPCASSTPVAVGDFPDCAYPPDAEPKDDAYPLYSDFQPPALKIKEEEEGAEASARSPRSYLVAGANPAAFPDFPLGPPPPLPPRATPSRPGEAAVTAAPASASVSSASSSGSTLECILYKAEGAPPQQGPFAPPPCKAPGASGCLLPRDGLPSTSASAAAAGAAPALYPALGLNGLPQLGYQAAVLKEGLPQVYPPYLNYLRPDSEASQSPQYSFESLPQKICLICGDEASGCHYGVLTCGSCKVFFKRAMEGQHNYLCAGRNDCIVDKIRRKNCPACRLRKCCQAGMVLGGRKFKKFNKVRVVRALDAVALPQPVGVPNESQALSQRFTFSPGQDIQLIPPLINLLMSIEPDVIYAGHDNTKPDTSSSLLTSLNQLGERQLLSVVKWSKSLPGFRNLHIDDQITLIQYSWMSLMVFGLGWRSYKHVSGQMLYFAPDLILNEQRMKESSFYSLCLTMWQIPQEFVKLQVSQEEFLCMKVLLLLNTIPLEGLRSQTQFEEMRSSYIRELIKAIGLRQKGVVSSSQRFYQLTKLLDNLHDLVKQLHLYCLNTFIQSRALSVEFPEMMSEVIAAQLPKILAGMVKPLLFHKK

For test [20], the target named is Androgen receptor (Homo sapiens) (UniProt P10275). In words: qHTS assay to identify small molecule agonists of the androgen receptor (AR) signaling pathway in the presence of an antagonist (AID 1259381; calls by dose curve; note: nearly all actives have a fitted effect of over 15% in size). Put shortly:
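AR antagonist background: nilutamide 3.0uM final. Cell line: MDA-kb2, MMTV-driven luciferase, responsive to both AR and GR. Exposure 16hr, 37C, no CO2; ONE-Glo luminescence.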

A number with no mark means an inactive call. Inconclusive results are not listed. Activity calls are given as the source filed them. Unless noted, calls come from the whole dose curve; as a rule, active = well fitted curve in the direction sought with a large enough effect in the repeat runs; inconclusive = weak or mixed curves; inactive = no such curve, though single readings can be large; an effect the other way counts as inactive or inconclusive.

Thyrotropin-releasing hormone receptor (Homo sapiens), sequence (P34981 whole entry, looked up): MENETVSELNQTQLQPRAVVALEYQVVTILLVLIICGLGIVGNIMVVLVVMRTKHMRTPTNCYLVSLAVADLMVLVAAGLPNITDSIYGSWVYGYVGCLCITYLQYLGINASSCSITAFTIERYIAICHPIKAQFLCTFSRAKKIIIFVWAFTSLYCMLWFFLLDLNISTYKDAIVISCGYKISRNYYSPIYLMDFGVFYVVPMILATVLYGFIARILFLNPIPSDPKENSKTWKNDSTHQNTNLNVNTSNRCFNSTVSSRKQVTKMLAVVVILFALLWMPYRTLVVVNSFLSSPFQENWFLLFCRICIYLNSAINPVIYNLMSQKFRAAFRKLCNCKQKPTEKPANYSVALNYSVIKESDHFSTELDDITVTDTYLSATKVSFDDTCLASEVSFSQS
Estrogen receptor (Homo sapiens), sequence (P03372 whole entry, looked up): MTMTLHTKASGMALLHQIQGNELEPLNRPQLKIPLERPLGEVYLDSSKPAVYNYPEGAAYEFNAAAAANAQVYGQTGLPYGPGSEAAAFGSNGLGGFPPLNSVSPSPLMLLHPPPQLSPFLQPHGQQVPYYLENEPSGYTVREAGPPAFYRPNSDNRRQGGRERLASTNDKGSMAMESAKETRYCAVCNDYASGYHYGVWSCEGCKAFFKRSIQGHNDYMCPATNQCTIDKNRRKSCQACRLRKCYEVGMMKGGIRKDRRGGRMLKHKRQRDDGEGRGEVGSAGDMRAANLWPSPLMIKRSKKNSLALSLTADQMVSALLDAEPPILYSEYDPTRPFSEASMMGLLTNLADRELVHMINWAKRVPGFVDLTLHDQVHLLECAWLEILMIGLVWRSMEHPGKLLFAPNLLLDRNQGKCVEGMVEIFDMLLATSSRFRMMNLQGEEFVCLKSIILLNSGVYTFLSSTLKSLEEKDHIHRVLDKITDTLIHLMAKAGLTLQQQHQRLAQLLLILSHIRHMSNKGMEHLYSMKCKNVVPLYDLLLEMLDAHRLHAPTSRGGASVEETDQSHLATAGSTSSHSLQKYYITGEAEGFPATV
Estrogen receptor beta (Homo sapiens), sequence (Q92731 whole entry, looked up): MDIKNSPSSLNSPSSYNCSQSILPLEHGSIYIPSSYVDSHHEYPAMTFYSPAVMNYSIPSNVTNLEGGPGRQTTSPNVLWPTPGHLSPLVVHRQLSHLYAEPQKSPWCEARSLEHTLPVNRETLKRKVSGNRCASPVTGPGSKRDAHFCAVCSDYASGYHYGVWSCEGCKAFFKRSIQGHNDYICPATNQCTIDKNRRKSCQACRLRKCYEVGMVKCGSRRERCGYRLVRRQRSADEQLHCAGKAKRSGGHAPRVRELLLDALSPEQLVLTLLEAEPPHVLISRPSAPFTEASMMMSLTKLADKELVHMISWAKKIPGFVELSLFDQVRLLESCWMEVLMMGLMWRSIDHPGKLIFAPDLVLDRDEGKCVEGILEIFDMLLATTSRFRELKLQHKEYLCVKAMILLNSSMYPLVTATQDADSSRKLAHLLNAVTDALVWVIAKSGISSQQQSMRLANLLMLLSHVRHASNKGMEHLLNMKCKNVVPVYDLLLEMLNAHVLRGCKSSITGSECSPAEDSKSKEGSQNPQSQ
Thyrotropin receptor (Homo sapiens), sequence (P16473 whole entry, looked up): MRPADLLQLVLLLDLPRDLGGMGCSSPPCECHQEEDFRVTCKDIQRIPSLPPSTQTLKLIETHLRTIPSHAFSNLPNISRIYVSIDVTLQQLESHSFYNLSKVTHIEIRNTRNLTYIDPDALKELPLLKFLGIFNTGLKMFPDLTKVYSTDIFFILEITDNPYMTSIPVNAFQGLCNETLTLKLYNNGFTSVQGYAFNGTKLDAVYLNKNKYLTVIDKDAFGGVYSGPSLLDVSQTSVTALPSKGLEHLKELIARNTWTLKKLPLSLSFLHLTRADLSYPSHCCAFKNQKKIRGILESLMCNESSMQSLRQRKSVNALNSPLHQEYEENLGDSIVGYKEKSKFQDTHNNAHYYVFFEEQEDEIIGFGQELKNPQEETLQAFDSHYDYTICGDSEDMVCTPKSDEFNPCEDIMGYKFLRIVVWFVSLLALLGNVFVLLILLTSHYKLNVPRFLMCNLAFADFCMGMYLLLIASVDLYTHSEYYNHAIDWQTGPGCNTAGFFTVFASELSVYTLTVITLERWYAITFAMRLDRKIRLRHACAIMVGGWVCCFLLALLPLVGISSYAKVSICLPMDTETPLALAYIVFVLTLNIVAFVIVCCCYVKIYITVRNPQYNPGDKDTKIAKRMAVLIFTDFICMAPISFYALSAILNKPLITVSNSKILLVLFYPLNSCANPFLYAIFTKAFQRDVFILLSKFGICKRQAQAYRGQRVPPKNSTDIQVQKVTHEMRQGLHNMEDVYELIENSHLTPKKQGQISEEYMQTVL
Androgen receptor (Homo sapiens), sequence (P10275 whole entry, looked up): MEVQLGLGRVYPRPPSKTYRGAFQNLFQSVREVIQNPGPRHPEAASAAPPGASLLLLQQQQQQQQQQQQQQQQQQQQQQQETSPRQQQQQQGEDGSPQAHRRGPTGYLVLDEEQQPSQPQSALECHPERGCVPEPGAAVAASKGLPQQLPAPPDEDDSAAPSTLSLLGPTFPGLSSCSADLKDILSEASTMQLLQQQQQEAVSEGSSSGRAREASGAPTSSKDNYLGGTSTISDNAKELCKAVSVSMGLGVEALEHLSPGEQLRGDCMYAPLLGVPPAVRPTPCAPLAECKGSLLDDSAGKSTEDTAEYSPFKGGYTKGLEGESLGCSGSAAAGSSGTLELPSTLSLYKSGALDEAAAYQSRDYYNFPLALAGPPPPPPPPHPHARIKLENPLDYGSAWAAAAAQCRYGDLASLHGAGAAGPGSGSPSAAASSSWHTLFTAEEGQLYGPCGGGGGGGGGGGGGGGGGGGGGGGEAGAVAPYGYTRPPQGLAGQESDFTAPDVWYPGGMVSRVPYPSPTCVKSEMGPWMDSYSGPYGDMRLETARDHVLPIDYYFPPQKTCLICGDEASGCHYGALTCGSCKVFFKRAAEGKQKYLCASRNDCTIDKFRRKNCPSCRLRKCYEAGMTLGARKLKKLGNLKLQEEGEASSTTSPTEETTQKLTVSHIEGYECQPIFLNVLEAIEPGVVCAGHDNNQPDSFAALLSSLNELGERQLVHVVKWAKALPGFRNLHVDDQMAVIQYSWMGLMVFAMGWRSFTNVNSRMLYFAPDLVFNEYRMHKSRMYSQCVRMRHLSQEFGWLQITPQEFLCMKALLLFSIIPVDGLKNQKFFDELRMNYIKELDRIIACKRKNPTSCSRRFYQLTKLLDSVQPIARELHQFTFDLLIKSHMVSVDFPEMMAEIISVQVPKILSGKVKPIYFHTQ

For `O=C1C(O)=C(O)C(=O)C(O)=C1O`, the Potency result in [1], in [2], in test [3], in test [4], in test [5] and in [6] was “inactive” throughout. Further, the Potency entry in test [7], in [8], in [9] and in [10] was “inactive” in each case. Moreover, the call in test [11] was inactive.
Consider `CC(=O)c1ccc2c(c1)N(CCCN1CCC(CCO)CC1)c1ccccc1S2`, for which the Potency in [1] is 11.9 µM (active); in test [12], 15 µM (active); in test [4] it was 26.6 µM (active). Moreover, the Potency result in [2], in test [6], in test [10], in test [13] and in [14] was “inactive” throughout. Moreover, in test [11], the molecule was called inactive.
For the molecule `CC(C)(C)Cl`, the Potency entry in [1], in [12], in [3], in test [4], in test [5] and in [6] was “inactive” in each case. Besides, the Potency result in test [7], in [8], in test [9], in [10], in test [15] and in test [16] was “inactive” in each case. Further, the Potency entry in [13], in [14] and in [18] was “inactive” each time. In addition, the result in test [11] and in test [17] was inactive.
`Cc1cccc(C)c1NC(=O)CN(CC(=O)O)CC(=O)O`: the Potency result in [1], in test [2], in [3], in [4], in test [5] and in [7] was “inactive” in each case. Also, the Potency entry in test [8], in [9], in [19], in test [15] and in [13] was “inactive” in each case. Also, the molecule was called inactive in test [11] and in [17].
`C=CCOc1ccccc1OCC(O)CNC(C)C` (stereo not given): the Potency entry in test [1], in test [2], in test [3], in test [4], in [6] and in test [9] was “inactive” in each case. Besides, the Potency result in test [15], in test [16], in test [13], in test [14] and in test [18] was “inactive” in each case. The result in test [11] and in test [17] was inactive.
`O=C(Nc1ccccc1)c1ccccc1O`: the Potency is 54.5 µM (active) in test [1] and 61.1 µM (active) in test [3]. Besides, the Potency result in [2], in test [20], in test [5], in test [10], in [15] and in [14] was “inactive” throughout. Further, in test [18], the Potency entry was “inactive”. For the same molecule, the call in test [11] and in test [17] was inactive.
Regarding `CCCCCCCCCCCC(=O)OC[C@@H](O)[C@H]1OC[C@H](OCCO)[C@H]1OCCO`, the Potency result in [1], in test [2], in [3], in test [4], in test [5] and in test [6] was “inactive” each time. The Potency result in test [7], in [8], in test [10], in test [19], in test [16] and in [13] was “inactive” throughout. For the same molecule, the Potency result in test [14] and in test [18] was “inactive” in each case. Further, the molecule was classed as inactive in test [11] and in test [17].
